Reference: PubChem BioAssay (NCATS)
Several values for one entry are separate records, joined by “and”; a condition that tells them apart may be missing. Identical values can stand only once. Inconclusive results are not listed. Some structures have more than one record in an assay (separate samples or runs), and their calls can disagree. Activity calls are given as the source filed them. Unless noted, the call rests on the fitted dose curve.

How the values were obtained:
[1] = molecular target: Cytochrome P450 3A4 (Homo sapiens) (UniProt P08684); assay: qHTS Assay for Inhibitors and Substrates of Cytochrome P450 3A4 (AID 884; active means well fitted curve in the direction sought with a large enough effect; an effect the other way counts as inactive or inconclusive; further: nearly all actives have a fitted effect of over 50% in size; further: potency means the concentration at half of the fitted maximal effect)
Procedure, shortened: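 Luminescent readout of luciferin produced by CYP3A4 (20 nM) dealkylation of Luciferin-PPXE, 25 uM (its KM). NADPH-driven reaction ran 60 min at RT after 10 min compound preincubation; data scaled to 57 uM ketoconazole as 100% inhibition.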

[2] = molecular target: Cytochrome P450 3A4 (Homo sapiens) (UniProt P08684); assay: qHTS Assay for Activators of Cytochrome P450 3A4 (AID 885; active means well fitted curve in the direction sought with a large enough effect; an effect the other way counts as inactive or inconclusive; further: nearly all actives have a fitted effect of over 65% in size)
Procedure, shortened: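 Activators are scored by enhanced luminescence from CYP3A4 conversion of luciferin-PPXE (25uM, equal to KM) to luciferin, after 60 min at RT with an NADPH-regenerating system.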

[3] = molecular target: Alpha-galactosidase (Coffea arabica) (UniProt Q42656); assay: Counterscreen for Glucocerebrosidase Inhibitors: qHTS Assay for Coffee Bean alpha-Galactosidase at pH 4.5 (AID 957; active means well fitted curve in the direction sought with a large enough effect; an effect the other way counts as inactive or inconclusive; further: series mostly up to about 77 µM)
Procedure, shortened: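 Fluorogenic qHTS at pH 4.5 (citrate buffer with Tween-20): 2 nM enzyme, 80 uM 4-MU-alpha-galactoside substrate, compound titrated 0.7 nM to 77 uM, 20 min room temperature. Glycine/NaOH stop; 4-MU read Ex 365/Em 440; Hill-equation AC50 against no-enzyme and enzyme controls.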

[4] = molecular target: Alpha-galactosidase (Coffea arabica) (UniProt Q42656); assay: Counterscreen for Glucocerebrosidase Inhibitors: qHTS Assay for Coffee Bean alpha-Galactosidase at pH 5.9 (AID 998; active means well fitted curve in the direction sought with a large enough effect; an effect the other way counts as inactive or inconclusive)
Procedure, shortened: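 In 50 mM citric acid pH 5.9 with 0.005% Tween-20, coffee bean enzyme hydrolyses 80 uM 4-MU alpha-D-galactopyranoside over 20 min at RT. Activity is normalized to controls; AC50 comes from Hill-modelled concentration-response data.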

[5] = Inducers of the Endoplasmic Reticulum Stress Response (ERSR) in human glioma: Validation (AID 504836; active means well fitted curve in the direction sought with a large enough effect; an effect the other way counts as inactive or inconclusive)
Procedure, shortened: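 Stably transfected U87-MG human glioma cells carrying a GRP78-based luminescent sensor were seeded at 1000 cells/well, pin-dosed with compounds and incubated 16 h. Luciferase reagent was then added, and end-point luminescence was read after 10 min at room temperature.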

[6] = qHTS for Inhibitors of the Functional Ribonucleoprotein Complex (vRNP) of Lassa (LASV) Arenavirus: LASV Primary Screen - GLuc reporter signal (AID 1347082; calls by dose curve; tested in HEK293 reporter line; further: series mostly up to about 57 µM; nearly all actives have a fitted effect of over 60% in size)
[7] = qHTS for Inhibitors of the Functional Ribonucleoprotein Complex (vRNP) of Lassa (LASV) Arenavirus: Viability assay - alamar blue signal for LASV Primary Screen (AID 1347083; calls by dose curve; tested in HEK293 reporter line; further: series mostly up to about 57 µM; nearly all actives have a fitted effect of over 80% in size)
[8] = qHTS for Inhibitors of the Functional Ribonucleoprotein Complex (vRNP) of Lymphocytic Choriomeningitis Arenaviruses (LCMV): Viability assay - alamar blue signal for LCMV Primary Screen (AID 1347085; calls by dose curve; tested in HEK293 reporter line; further: series mostly up to about 57 µM; nearly all actives have a fitted effect of over 80% in size)
[9] = molecular target: Nucleoprotein (Lymphocytic choriomeningitis virus (strain Armstrong)) (UniProt P09992); assay: qHTS for Inhibitors of the Functional Ribonucleoprotein Complex (vRNP) of Lymphocytic Choriomeningitis Arenaviruses (LCMV): LCMV Primary Screen - GLuc reporter signal (AID 1347086); further: series mostly up to about 57 µM; nearly all actives have a fitted effect of over 70% in size
[10] = molecular target: Nuclear receptor subfamily 1 group I member 3 (Homo sapiens) (UniProt Q14994); assay: Primary qHTS for antagonist of constitutive androstane receptor (CAR) against the NCATS DSHEA and TCM libraries (AID 1794836; active means well fitted curve in the direction sought with a large enough effect; an effect the other way counts as inactive or inconclusive; further: series mostly up to about 40 µM)
Procedure, shortened: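 HepG2 cells stably carrying hCAR and a CYP2B6 luciferase reporter (2,500 cells/well) attached for 5 h, then received compounds with 48 uM CITCO for 24 h at 37C. ONE-Glo luminescence read antagonism; CellTiter-Fluor (405/540 nm) gave viability.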

[11] = Validation screen for inhibitors of Lassa infection (AID 463096)
[12] = molecular target: M-phase phosphoprotein 8 (Homo sapiens) (UniProt Q99549); assay: qHTS Validation Assay for Inhibitors for MPP8 Chromodomain Interactions with Methylated Histone Tails (AID 488949; active means well fitted curve in the direction sought with a large enough effect; an effect the other way counts as inactive or inconclusive; further: nearly all actives have a fitted effect of over 55% in size; further: potency means the concentration at half of the fitted maximal effect)
Procedure, shortened: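 AlphaScreen proximity signal from streptavidin donor and Ni-chelate acceptor beads (10 ug/mL each) reported binding of MPP8 to trimethyl-K9 H3(1-18) peptide, both at 50 nM. The complex formed 30 min before a 30 min compound exposure at room temperature, in PBS pH 7.4.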

[13] = molecular target: Chromobox protein homolog 1 (Homo sapiens) (UniProt P83916); assay: qHTS Validation Assay for Inhibitors of HP1-beta Chromodomain Interactions with Methylated Histone Tails (AID 488953; active means well fitted curve in the direction sought with a large enough effect; an effect the other way counts as inactive or inconclusive; further: potency means the concentration at half of the fitted maximal effect; nearly all actives have a fitted effect of over 50% in size)
Procedure, shortened: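 AlphaScreen proximity signal from streptavidin donor and nickel chelate acceptor beads (final 10 ug/mL) after 30 min dark incubation. Compounds had 30 min at room temperature with preformed complex of 50 nM HP1-beta and 50 nM b-H3(1-18)K9me3 in PBS pH 7.4 with 0.01% Tween-20.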

[14] = Cell Viability - BJ (AID 421); conditions: BJ fibroblast viability, qHTS;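 further: potency means the concentration at half of the fitted maximal effect; cells exposed to compound for 40 hours at 37 °C before readout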
Procedure, shortened: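 Cytotoxicity in human BJ foreskin fibroblasts is scored as loss of cellular ATP after a 40-hour exposure, measured by luciferase luminescence. Controls are DMSO and 100 uM tamoxifen.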

[15] = Cell Viability - Hek293 (AID 427;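 active means compounds whose dose-response curve shows a full or clear partial loss of cell viability, called from curve shape rather than a numeric limit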;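 further: potency means the concentration at half of the fitted maximal effect; cells exposed to compound for 40 hours at 37 °C before reading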); conditions: qHTS
Procedure, shortened: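 qHTS, human embryonic kidney (adenovirus-transformed) cells; 40 hr cpd, 37 °C; CellTiter-Glo ATP luminescence. Norm: DMSO = 0, 100 uM tamoxifen = 100% inhibition. Hill-fit AC50.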

[16] = Cell Viability - HepG2 (AID 433); conditions: qHTS;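 further: potency means the concentration at half of the fitted maximal effect; potency for ATP loss meaning cytotoxicity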
Procedure, shortened: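 Cytotoxicity read as ATP loss (CellTiter-Glo luminescence) after 40 hr compound exposure of HepG2, 1500 cells/well, 37 °C. AC50 by Hill equation; 0% set by DMSO, 100% inhibition by 100 uM tamoxifen.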

[17] = Cell Viability - MRC5 (AID 434); conditions: MRC5 lung fibroblast viability, qHTS;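 further: potency means the concentration at half of the fitted maximal effect; cells exposed to compound for 40 hours at 37 °C; potency reflects cytotoxicity seen as loss of intracellular ATP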
Procedure, shortened: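 Decrease in intracellular ATP, quantified by luciferase light output, reflects compound toxicity toward MRC5 cells exposed for 40 hr in complete culture medium. Concentration-response curves, scaled between DMSO and 100 uM tamoxifen, gave AC50 values.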

[18] = Cell Viability - SK-N-SH (AID 435); conditions: SK-N-SH neuroblastoma cell viability qHTS; further: potency means the concentration at half of the fitted maximal effect
Procedure, shortened: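 qHTS cytotoxicity: CellTiter-Glo ATP luminescence after 40 h compound exposure of human neuroblastoma SK-N-SH cells at 37 °C. AC50 derived by Hill-equation fitting, with DMSO as basal and 100 uM tamoxifen as full inhibition.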

[19] = Cell Viability - HUV-EC-C (AID 542; active means well fitted curve in the direction sought with a large enough effect; an effect the other way counts as inactive or inconclusive; further: nearly all actives have a fitted effect of over 35% in size)
Procedure, shortened: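 CellTiter-Glo luminescence measured ATP loss in HUV-EC-C cells (1000/well) after 40 hr compound exposure at 37 °C, in complete culture medium. Concentration-response data were Hill-fitted to give AC50.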

[20] = MultiTox-Fluor Cytotoxicity Assay - LYMP1-003 - Dead Cells (AID 961; active means well fitted curve in the direction sought with a large enough effect; an effect the other way counts as inactive or inconclusive;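 further: cells exposed to compound for 16 h at 37 °C; nearly all actives have a fitted effect of over 70% in size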)
Procedure, shortened: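 LYMP1-003 lymphoblastoid, 2500 cells/well, 5 hr settle then 16 hr cpd at 37 C; MultiTox-Fluor reagent 60 min RT; Ex/Em 485/520 dead-cell signal; norm. DMSO = 0%, 15 uM tetraoctylammonium bromide = 100%; Hill AC50.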

Measured: Potency

Sequence of Nuclear receptor subfamily 1 group I member 3 (Homo sapiens) (Q14994 whole entry, looked up): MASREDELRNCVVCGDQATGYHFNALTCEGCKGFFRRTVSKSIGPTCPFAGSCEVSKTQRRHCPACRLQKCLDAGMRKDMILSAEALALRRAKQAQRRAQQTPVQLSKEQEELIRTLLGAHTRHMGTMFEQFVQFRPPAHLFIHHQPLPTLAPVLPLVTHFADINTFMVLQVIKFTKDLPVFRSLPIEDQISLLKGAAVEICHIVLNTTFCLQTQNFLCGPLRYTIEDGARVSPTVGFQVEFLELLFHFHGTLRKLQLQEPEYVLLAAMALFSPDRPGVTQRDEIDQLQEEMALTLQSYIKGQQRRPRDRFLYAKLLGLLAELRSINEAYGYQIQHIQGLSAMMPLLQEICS
Sequence of Cytochrome P450 3A4 (Homo sapiens) (P08684 whole entry, looked up): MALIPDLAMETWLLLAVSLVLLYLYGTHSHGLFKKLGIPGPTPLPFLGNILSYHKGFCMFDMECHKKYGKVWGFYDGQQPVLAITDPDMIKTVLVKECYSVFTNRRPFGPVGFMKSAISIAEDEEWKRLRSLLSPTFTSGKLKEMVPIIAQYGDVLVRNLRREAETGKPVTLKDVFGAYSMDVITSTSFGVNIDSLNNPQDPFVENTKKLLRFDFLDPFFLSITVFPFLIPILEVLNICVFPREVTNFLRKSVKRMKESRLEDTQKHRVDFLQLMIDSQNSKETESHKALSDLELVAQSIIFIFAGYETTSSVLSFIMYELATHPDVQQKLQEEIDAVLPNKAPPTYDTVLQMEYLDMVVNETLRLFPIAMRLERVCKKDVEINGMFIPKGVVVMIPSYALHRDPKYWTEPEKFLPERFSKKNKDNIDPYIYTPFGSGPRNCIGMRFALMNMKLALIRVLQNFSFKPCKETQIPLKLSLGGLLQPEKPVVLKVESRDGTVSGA
Sequence of Alpha-galactosidase (Coffea arabica) (Q42656 whole entry, looked up): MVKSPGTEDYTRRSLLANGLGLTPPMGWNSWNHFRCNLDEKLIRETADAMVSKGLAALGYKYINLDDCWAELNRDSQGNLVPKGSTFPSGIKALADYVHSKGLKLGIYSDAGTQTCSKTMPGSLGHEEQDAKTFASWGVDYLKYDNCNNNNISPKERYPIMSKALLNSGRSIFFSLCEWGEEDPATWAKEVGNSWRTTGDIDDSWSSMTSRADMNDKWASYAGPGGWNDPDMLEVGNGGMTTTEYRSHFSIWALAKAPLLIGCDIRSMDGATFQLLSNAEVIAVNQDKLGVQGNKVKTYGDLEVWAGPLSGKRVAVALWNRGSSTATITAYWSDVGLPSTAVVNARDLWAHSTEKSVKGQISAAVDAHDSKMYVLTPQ
Sequence of Nucleoprotein (Lymphocytic choriomeningitis virus (strain Armstrong)) (P09992 whole entry, looked up): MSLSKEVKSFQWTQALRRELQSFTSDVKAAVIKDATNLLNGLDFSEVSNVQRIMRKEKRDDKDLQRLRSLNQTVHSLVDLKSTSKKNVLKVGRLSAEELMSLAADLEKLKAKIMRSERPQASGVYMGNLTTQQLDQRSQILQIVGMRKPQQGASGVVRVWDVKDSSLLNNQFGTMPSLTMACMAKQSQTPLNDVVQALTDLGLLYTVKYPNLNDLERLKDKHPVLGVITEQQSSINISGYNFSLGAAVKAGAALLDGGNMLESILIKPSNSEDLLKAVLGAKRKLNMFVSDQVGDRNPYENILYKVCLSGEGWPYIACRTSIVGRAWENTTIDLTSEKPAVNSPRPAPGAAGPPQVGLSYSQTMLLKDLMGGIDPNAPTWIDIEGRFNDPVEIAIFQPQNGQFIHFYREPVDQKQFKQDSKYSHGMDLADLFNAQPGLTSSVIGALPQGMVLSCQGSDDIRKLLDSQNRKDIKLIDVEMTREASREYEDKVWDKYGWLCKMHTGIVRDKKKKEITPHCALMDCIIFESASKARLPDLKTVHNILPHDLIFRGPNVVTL
Sequence of M-phase phosphoprotein 8 (Homo sapiens) (Q99549 whole entry, looked up): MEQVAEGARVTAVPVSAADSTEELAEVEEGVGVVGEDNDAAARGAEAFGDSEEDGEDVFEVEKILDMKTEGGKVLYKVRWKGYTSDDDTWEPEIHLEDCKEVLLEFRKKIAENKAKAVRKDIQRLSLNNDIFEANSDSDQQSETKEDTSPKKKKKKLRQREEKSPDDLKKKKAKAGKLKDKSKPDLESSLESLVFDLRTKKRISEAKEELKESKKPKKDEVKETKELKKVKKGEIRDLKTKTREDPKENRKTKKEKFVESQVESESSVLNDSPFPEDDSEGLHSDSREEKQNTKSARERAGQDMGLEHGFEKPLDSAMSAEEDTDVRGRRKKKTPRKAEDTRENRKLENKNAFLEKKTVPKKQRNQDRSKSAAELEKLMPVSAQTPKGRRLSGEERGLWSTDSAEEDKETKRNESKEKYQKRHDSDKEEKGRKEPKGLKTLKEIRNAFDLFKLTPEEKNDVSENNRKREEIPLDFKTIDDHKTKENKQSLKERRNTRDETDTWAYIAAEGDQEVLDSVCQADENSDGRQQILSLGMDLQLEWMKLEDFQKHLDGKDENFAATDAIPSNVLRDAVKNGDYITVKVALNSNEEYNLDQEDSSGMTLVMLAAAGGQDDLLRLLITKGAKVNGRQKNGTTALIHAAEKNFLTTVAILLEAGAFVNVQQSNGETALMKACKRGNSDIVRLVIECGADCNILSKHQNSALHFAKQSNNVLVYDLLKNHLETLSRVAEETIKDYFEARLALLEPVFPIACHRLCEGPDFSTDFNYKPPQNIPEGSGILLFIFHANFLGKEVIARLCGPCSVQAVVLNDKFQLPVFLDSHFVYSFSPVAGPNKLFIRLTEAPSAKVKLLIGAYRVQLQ
Sequence of Chromobox protein homolog 1 (Homo sapiens) (P83916 whole entry, looked up): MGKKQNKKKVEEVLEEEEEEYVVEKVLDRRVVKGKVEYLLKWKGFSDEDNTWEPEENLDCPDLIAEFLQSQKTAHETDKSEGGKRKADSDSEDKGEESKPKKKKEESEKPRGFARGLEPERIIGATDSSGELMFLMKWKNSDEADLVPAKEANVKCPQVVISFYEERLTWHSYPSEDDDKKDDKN

Oc1ccc(-c2nc(-c3ccc(F)cc3)c(-c3ccncc3)[nH]2)cc1
active: [1] 1 µM
inactive: [2] | [3] | [4] | [5] | [6] | [7] | [8] | [9]

CC(=O)OC/C=C/c1ccccc1
inactive: [6] | [7] | [8] | [9] | [10]

Nc1nc2ccc(Cl)cc2c2nc(-c3ccco3)nn12
inactive: [2] | [3] | [4] | [11] | [5] | [6] | [7] | [8] | [9]
50.1 µM (active) and inactive: [12]

O=c1c(-c2ccc(O)cc2)coc2cc(O[C@@H]3O[C@H](CO)[C@H](O)[C@H](O)[C@H]3O)ccc12
inactive: [6] | [7] | [8] | [9] | [10]

N#C/C(=C\c1ccc(O)c(O)c1)C(=O)NCCCNC(=O)/C(C#N)=C/c1ccc(O)c(O)c1
inactive: [2] | [4] | [11] | [5] | [6] | [7] | [8] | [9]
active: [1] 2 µM | [12] 316 nM and 2.12 µM | [13] 3.77 µM

CC(=O)/C=C/c1ccccc1
inactive: [14] > 92 µM | [15] > 92 µM | [16] > 92 µM | [17] > 92 µM | [18] > 92 µM | [19] | [1] | [20] | [6] | [7] | [8] | [9]

CC1CCN=C(N)S1 (stereo not given)
inactive: [11] | [6] | [7] | [8] | [9]

CCNC(=O)[C@H]1O[C@@H](n2cnc3c(N)nc(NCCc4ccc(CCC(=O)O)cc4)nc32)[C@H](O)[C@H]1O
inactive: [11] | [6] | [7] | [8] | [9]

CCOC(=O)c1ccccc1N
inactive: [14] > 92 µM | [15] > 92 µM | [16] > 92 µM | [17] > 92 µM | [18] > 92 µM | [19] | [1] | [20] | [6] | [7] | [8] | [9]

Oc1ccccc1Cl
inactive: [14] > 92 µM | [15] > 92 µM | [16] > 92 µM | [17] > 92 µM | [18] > 92 µM | [19] | [1] | [20] | [6] | [7] | [8] | [9]

O=C1O/C(=C/Br)CCC1c1cccc2ccccc12 (stereo not given)
inactive: [11] | [6] | [7] | [8] | [9]

O=c1cc(O)cc(/C=C/c2ccc(O)c(O)c2)o1
inactive: [11] | [6] | [7] | [8] | [9]

C=C/C(C)=C/[C@@]1(C)SC(=O)C(C)=C1O
inactive: [11] | [6] | [7] | [8] | [9]

CC1C(=O)N(C)C(=O)c2nc[nH]c21 (stereo not given)
inactive: [11] | [6] | [7] | [8] | [9]

OC(CN1CCN(c2cccc(Cl)c2)CC1)C(c1ccccc1)c1ccccc1 (stereo not given)
inactive: [11] | [6] | [7] | [8] | [9]

c1ccc(Nc2ccc3ccccc3c2)cc1
inactive: [14] > 92 µM | [15] > 92 µM | [16] > 92 µM | [17] > 92 µM | [18] > 92 µM | [19] | [2] | [20] | [6] | [7] | [8] | [9]

CCCCCCCCCCCCCC(=O)OCC(O)CO (stereo not given)
inactive: [6] | [7] | [8] | [9] | [10]

CC(C)COC(=O)c1ccccc1C(=O)OCC(C)C
inactive: [14] > 92 µM | [15] > 92 µM | [16] > 92 µM | [17] > 92 µM | [18] > 92 µM | [19] | [1] | [20] | [6] | [7] | [8] | [9]

O=c1cc(-c2ccc(O)cc2)oc2cc(O)cc(O)c12
inactive: [4] | [5] | [6] | [7] | [8] | [9] | [10]

O=c1oc(Cl)c(Cl)c2ccccc12
active: [13] 39.8 µM
inactive: [3] | [4] | [5] | [6] | [7] | [8] | [9]
25.1 µM (active) and inactive: [12]

O=C(/C=C/c1ccc(O)c(O)c1)OCCc1ccccc1
inactive: [11] | [6] | [7] | [8] | [9]

COc1cc([C@@H]2c3cc4c(cc3[C@H](O)C3COC(=O)[C@@H]32)OCO4)cc(OC)c1OC (stereo not given in full)
inactive: [11] | [12] | [5] | [6] | [7] | [8] | [9]

CCCCCCCCCC[Si](C)(C)CCC(=O)NC(Cc1ccc(C)cc1)c1ccccc1 (stereo not given)
inactive: [11] | [5] | [6] | [7] | [8] | [9]

CC(C)NC[C@H](O)COc1cccc2[nH]ccc12
inactive: [3] | [4] | [11] | [5] | [6] | [7] | [8] | [9]

COC1=CC(=O)OC(CCc2ccc3c(c2)OCO3)C1 (stereo not given)
active: [1] 2 µM
inactive: [14] > 92 µM | [15] > 92 µM | [16] > 92 µM | [17] > 92 µM | [18] > 92 µM | [19] | [2] | [20] | [6] | [7] | [8] | [9]
